Screening results deposited in PubChem BioAssay by National Center for Advancing Translational Sciences (NCATS).
NS1 inh = inhibitors of influenza NS1 protein function; Potency, µM (series often up to 46.1 µM), for the others: at the highest dose activity, positive = more growth; 0.4% of 270,000 active; calls by dose curve; further: potency means the concentration at half of the fitted maximal effect; actives are rising curves; nearly all actives have a fitted effect of over 50% in size
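Compounds were scored for reversing the slow growth caused by influenza A NS1 in S. cerevisiae, measured by optical density at 600 nm. Assay medium contained 2% galactose at pH 6.0; NS1-free yeast of the same strain were the positive control.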
AmpC detergent = AmpC beta-lactamase inhibition with detergent present | 0.041% of 370,000 active | P00811 | AmpC hydrolysis of nitrocefin, absorbance 480 nm, 0.01% Triton | Potency, µM (highest dose often 114 µM), for the others: top-dose activity change, negative = inhibition, actives largely listed as inhibitors;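 further: potency means the concentration at half of the fitted maximal effect; 0% = no-compound wells and -100% = no-enzyme wells; nearly all actives have a fitted effect of over 25% in size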
Target sequence (P00811 whole entry, looked up): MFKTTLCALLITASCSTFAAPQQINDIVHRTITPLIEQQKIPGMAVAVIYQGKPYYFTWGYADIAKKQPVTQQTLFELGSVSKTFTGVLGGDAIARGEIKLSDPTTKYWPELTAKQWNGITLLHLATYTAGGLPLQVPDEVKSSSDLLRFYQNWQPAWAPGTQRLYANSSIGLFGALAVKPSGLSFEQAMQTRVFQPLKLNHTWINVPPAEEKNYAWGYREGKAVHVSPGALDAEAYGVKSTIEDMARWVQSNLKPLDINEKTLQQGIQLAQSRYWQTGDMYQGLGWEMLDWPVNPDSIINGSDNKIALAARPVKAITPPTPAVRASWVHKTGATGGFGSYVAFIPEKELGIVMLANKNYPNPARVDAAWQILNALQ
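20 mM phosphate pH 7.0 + 0.01% (detergent screen) or 0.0001% Triton X-100; 5.3 nM AmpC reagent; cpd preinc 15 min RT; nitrocefin (800 uM stock) to start; A480 q20 s × 4 min; Activity was normalised to no-enzyme and no-compound control wells.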
CHX counter = affects cycloheximide protein synthesis inhibition readout, counter-screen; cell reporter, cycloheximide protein synthesis inhibition counterscreen; max response, %; 12% of 300,000 active; AID 2314; in the data active means max response mostly above about 13%, no sharp cut-off; inactive means mostly below about 14%; further: read at 38.3 µM for the half of the compounds with a filed dose; 0% is about no effect
AmpC inh no detg = AmpC beta-lactamase inhibition without detergent; P00811; 0.52% of 330,000 active; AmpC nitrocefin hydrolysis, absorbance 480 nm, 0.0001% Triton; Potency, µM (top dose mostly 57.1 µM), for the others: top-dose activity change, negative = inhibition, hits mostly inhibitors;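 further: potency means the concentration at half of the fitted maximal effect; plate controls were no compound for no effect and no enzyme for full effect; nearly all actives have a fitted effect of over 20% in size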
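AmpC (5.3 nM in the dispensed reagent) in 20 mM phosphate pH 7.0 with 0.01% (detergent screen) or 0.0001% Triton X-100 was preincubated with compounds for 15 min at room temperature. Nitrocefin was then added from an 800 uM solution, and hydrolysis was followed at 480 nm.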
Shiga inhibitor = inhibitors of Shiga toxin in Vero cells. Vero cells, Shiga toxin protein synthesis inhibition reporter. inhibition, % at 38.7 µM. 9.2% of 290,000 active; in the data active means inhibition mostly above about 28%, no sharp cut-off; inactive means mostly below about 43%; further: 0% is about no effect
An asterisk follows results filed as active; ? = inconclusive; · = no result shown; + = active, no number; [ ] = remark or other dose. The full list was thinned out, with hits kept by preference. Unless noted, the call rests on the fitted dose curve; in most records, active means well fitted curve in the direction sought with a large enough effect; inconclusive means small, poorly fitted or top-dose-only effect, or another doubt; inactive means no such curve, though single readings can be large; an effect the other way counts as inactive or inconclusive.

SMILES | NS1 inh | AmpC detergent | CHX counter | AmpC inh no detg | Shiga inhibitor
COc1ccc(/C=C/C(=O)NC2CCCCCCC2)cc1S(=O)(=O)N1CCOCC1 | -5.1% | -14.8% | 37.2* | 177.0% | 70.1*
O=C(c1cc(-c2ccc(Cl)cc2Cl)on1)N1CCOCC1 | -28.1% | -2.7% | 25.2* | 12.9% | 58.9
COc1ccc(NC(=O)Nc2cccc(-c3cn4cccnc4n3)c2)cc1 | · | -5.6% | · | · | ·
O=C1C2C3C=CC(C4CC34)C2C(=O)N1/N=C/c1cccs1 (stereo unspecified) | 14.0% | 0.2% | 51.4* | -51.3% | 48.7*
Cc1ccc(S(=O)(=O)N2CCN(C(=O)COC(=O)C3CCC3)CC2)c(C)c1 | · | -11.9% | · | 26.7% | ·
Cc1ccc(CSc2nnc(SCC(=O)N/N=C/c3c[nH]c4ccccc34)s2)cc1 | · | -6.2% | 18.6* | -14.4% | 42.4
COc1ccc(-c2nc(SC)n(S(=O)(=O)c3ccccc3)n2)cc1 | -16.4% | -18.4% | 27.9* | -14.7% | 96.0*
CCn1nc([N+](=O)[O-])c(C(C#N)c2nc3ccccc3n2C)c(Cl)c1=O (stereo unspecified) | 6.3% | -11.5% | -3.2 | -36.4% | -8.2
Cn1cc(CCCC(=O)NCc2ccccc2Cl)c2ccccc21 | · | 6.6% | · | · | ·
CCCn1c(=N)c(C(=O)NC(C)c2ccccc2)cc2c(=O)n3ccccc3nc21 (stereo unspecified) | · | 2.7% | · | · | ·
O=C(O)Cc1sc(Nc2ccc(Cl)cc2)nc1-c1cccs1 | · | -1.6% | 47.2* | -42.1%[11.4 µM] | 75.2*
CCOc1ccc(-c2noc(CCC(=O)NC3CCCCC3)n2)cc1OC | 41.0% | 8.6% | -0.4 | 1.8% | -6.6
C=CCNCCCCOc1ccccc1-c1ccccc1 | -7.0% | 4.5% | -1.5 | 5.4% | -3.8
O=C(Nc1ccc(Cl)cc1)N1CCN(c2ccccc2)CC1 | -15.3% | 4.3% | 19.5* | -13.9% | 24.2
CCCCSc1nnc(-c2ccccc2NC(C)=O)c(=O)[nH]1 | 4.8% | -5.2% | -1.0 | -14.6% | 8.9
Cc1occc1C(=O)NNC(=O)C1CCCC1 | · | -3.1% | -2.9 | 63.3% | -5.1
O=C(Cc1cccs1)NCc1cccs1 | 2.8% | -7.0% | 13.1 | -11.7% | 38.9
CC1CCN(C(=O)CSc2nnc(-c3ccco3)o2)CC1 | -8.5% | -7.0% | -2.8 | -3.6% | -2.3
CCOC(=O)C1=C(C)N(c2ccc(C)c(C)c2)C(=O)/C1=C\c1ccco1 | 7.9% | -0.6% | -3.3 | -25.0% | 17.3
CCOC(=O)c1ccccc1NC(=O)N1CC(C)Oc2ccc(C)cc21 (stereo unspecified) | · | -4.0% | · | · | ·
Cc1cc(C)cc(-n2c(SCC(N)=O)nc3c(oc4ccccc43)c2=O)c1 | · | 20.9% | · | · | ·
O=C(OCc1nc2ccccc2s1)c1ccc(Br)s1 | -38.5% | -9.9% | 24.6* | -23.8% | 28.9
CC(NC(=S)NCCCN1CCOCC1)C12CC3CC(CC(C3)C1)C2 (stereo unspecified) | · | -3.9% | -1.8 | 115.2% | -2.6
COc1ccc2cc(CNc3ccc(C)cc3)c(=O)n(CC(=O)Nc3ccc(OC)c(Cl)c3)c2c1 | · | 3.4% | · | · | ·
Cc1ccc(C(=O)Nc2ccc3ccccc3n2)cc1 | -0.6% | -5.1% | 41.4* | -5.4% | 42.3*
SMILES | NS1 inh | AmpC detergent | CHX counter | AmpC inh no detg | Shiga inhibitor
Cc1cc(C(=O)CN2C(=O)NC3(CCCCC3)C2=O)c(C)n1C | 2.0% | ? | 38.5* | -24.0% | 44.8*
CCOc1ccc(C(=S)N2CCCC2)cc1 | 3.5% | ? | 13.9* | -15.1% | 87.7*
COC(=O)c1ccc(NC(=O)C(=O)NCC(c2cccnc2)N2CCc3ccccc32)cc1 (stereo unspecified) | · | 11.1% | · | · | ·
COc1ccccc1-n1c(C)cc(/C=C2/C(=N)N3C(=NC2=O)SN=C3S(C)(=O)=O)c1C | · | 6.6% | 23.9* | -41.0% | 116.1*
CCCCN=C1NN=C(c2ccc(C)c(C)c2)CS1 | · | -5.4% | 44.3* | -50.3% | 87.3*
O=C(NC(=S)Nc1ccc(Oc2ccc(Cl)cc2)cc1)c1ccccc1 | 14.1% | 0.3% | 18.6* | -31.3% | 27.1
COC(=O)COc1cccc(NC(=O)COc2ccccc2)c1 | -15.9% | ? | 0.7 | -3.8% | 0.4
COc1nc(Nc2ccccc2F)nc(OC)n1 | -5.0% | ? | 12.2* | -1.9% | 21.1
COc1cccc2cc(C(=O)N3CCc4ccccc4C3)c(=O)oc12 | -19.7% | -7.4% | 24.3* | -13.6% | 39.4
CC(N)(Cc1ccc(O)c(O)c1)C(=O)O (stereo unspecified) | -12.1% | · | · | · | ·
CCOc1ccc(NC(=S)NC(=O)/C=C/c2ccc(C)cc2)c([N+](=O)[O-])c1 | -10.5% | -2.1% | 15.3 | -16.9% | 11.1
CCOc1ccc(N=C(NN)c2ccc3ccccc3n2)cc1 | 5.1% | 2.3% | 43.8* | -36.9% | 31.0*
O=C(O)CC(C(=O)Nc1ccc(Cl)cc1)N1CCCCCC1 (stereo unspecified) | -14.1% | -11.7% | 1.0 | -19.0% | 9.5
CN(C)c1ccnc(NCc2ccccc2)c1C#N | -6.4% | 2.9% | 30.1* | -9.8% | 55.1*
CCc1ccccc1NC(=O)C(CCSC)NS(=O)(=O)c1ccc2c(c1)oc(=O)n2C (stereo unspecified) | · | 12.1% | · | · | ·
COc1ccccc1NC(=O)CSc1nnc(-c2ccc(C)cc2)o1 | -12.9% | -6.8% | 41.0* | -16.7% | 55.7
COc1ccc(NC(=O)C2=C(C)Nc3ncnn3C2c2ccc[nH]2)cc1 (stereo unspecified) | · | 18.8% | · | · | ·
Cc1ccc2nc(Nc3ccc(C)c(C)c3)c3nncn3c2c1 | -2.3% | 1.4% | 11.8 | 11.4% | 27.9*
COc1ccc(CNC(=O)c2ccc3c(c2)N(Cc2cccc(Cl)c2)C(=O)c2ccccc2S3)c(OC)c1 | · | 7.7% | · | · | ·
COc1ccc(-c2nnc(SCC(=O)Nc3cc(C)on3)o2)cc1 | · | ? | 32.9* | -35.5%[11.4 µM] | 44.0*
COc1ccc(CCNC(=O)c2nonc2N)cc1 | -8.1% | -14.5% | 21.5* | -14.7% | 45.5*
O=C(CN1CCN(CN2C(=O)NC3(CCCCCC3)C2=O)CC1)Nc1ccc(F)cc1 | · | -4.7% | · | -17.9% | ·
Cc1nc2cc(N3CCCCC3)c(NC(=O)c3ccncc3)cc2c(=O)n1Cc1ccc(Cl)cc1 | 2.7% | 0.4% | -1.6 | -8.2% | 15.8
Cc1ccc(C)c(N2CCN(C(=O)c3ccc(Nc4nc5ccccc5n5nnnc45)cc3)CC2)c1 | · | 16.6% | · | · | ·
Cc1ccccc1OCC(=O)Nc1ccccc1CO | -17.0% | -8.7% | 14.2 | -15.1% | 78.2*
SMILES | NS1 inh | AmpC detergent | CHX counter | AmpC inh no detg | Shiga inhibitor
O=S(=O)(c1ccc(Cl)cc1)N1CCN(CCc2ccncc2)CC1 | 0.0% | 4.5% | -2.8 | 138.2% | -7.1
O=S(=O)(Nc1nc2c(s1)CCCC2)c1ccc2ccccc2c1 | 0.9% | -1.4% | 0.6 | -30.6% | -27.8
CCOC(=O)c1sc2cccc(F)c2c1N | -16.2% | 0.9% | 25.3* | -22.9% | 25.1*
O=C(O)c1cccc(CN2C(=O)SC(Nc3ccccc3)C2=O)c1 (stereo unspecified) | -0.2% | -15.2% | 16.9* | -6.8% | 16.5
CCOc1ccc(N(C(=O)c2snc(C(N)=O)c2N)C(C(=O)NCC2CCCO2)c2ccc(C)o2)cc1 (stereo unspecified) | 11.8% | 6.4% | 18.0* | 117.4% | 46.9*
CC(=O)Nc1nc2ccc(S(=O)(=O)N3CCCCC3)cc2s1 | 13.2% | -7.6% | -2.8 | -29.9% | -0.7
CC(=O)N/N=C\c1ccccc1OC/C=C/c1ccccc1 | 9.7% | 7.5% | 21.7* | -25.6% | 92.9
Cc1cccc(Nc2nc(N)nc(CC(=O)CSc3ccc(Cl)cc3)n2)c1 | 11.2% | ? | -6.2 | -20.4% | -13.8
O=C(NC1CCCCCC1)c1ccc(CS(=O)(=O)Cc2ccc(F)cc2)o1 | -0.1% | 3.7% | 21.8* | 5.0% | 40.4*
Cc1ccccc1OCCCCn1c(CCNC(=O)C(C)(C)C)nc2ccccc21 | · | -0.3% | · | · | ·
